Our source for the log2 fold change values is the supplement of paper PMC10849652.

Of roughly 8,800 targets only a part is listed; those with a hit were picked by preference. About 0.5% of all pairs of compound and target were hits. Values without a mark were called inactive.

Sequence of UniProt Q9BTE3 (Q9BTE3 whole entry, looked up): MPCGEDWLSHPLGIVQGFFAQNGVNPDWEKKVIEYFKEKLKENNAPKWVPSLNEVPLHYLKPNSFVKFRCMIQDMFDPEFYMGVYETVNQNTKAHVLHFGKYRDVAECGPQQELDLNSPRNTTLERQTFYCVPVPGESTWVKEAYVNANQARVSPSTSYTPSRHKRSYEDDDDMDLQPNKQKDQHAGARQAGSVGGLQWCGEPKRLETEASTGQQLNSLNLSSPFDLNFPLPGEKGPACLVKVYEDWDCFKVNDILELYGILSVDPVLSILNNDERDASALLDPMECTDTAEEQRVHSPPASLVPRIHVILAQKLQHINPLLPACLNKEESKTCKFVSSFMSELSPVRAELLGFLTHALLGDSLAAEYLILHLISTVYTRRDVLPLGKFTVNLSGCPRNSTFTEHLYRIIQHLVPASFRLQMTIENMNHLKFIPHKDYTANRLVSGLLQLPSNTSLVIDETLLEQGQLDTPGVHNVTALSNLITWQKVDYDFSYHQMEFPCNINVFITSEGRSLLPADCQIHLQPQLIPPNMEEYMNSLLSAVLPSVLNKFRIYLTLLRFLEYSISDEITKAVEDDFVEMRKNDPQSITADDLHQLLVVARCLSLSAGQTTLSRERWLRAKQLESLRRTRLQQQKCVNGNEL
Sequence of UniProt Q08380 (Q08380 whole entry, looked up): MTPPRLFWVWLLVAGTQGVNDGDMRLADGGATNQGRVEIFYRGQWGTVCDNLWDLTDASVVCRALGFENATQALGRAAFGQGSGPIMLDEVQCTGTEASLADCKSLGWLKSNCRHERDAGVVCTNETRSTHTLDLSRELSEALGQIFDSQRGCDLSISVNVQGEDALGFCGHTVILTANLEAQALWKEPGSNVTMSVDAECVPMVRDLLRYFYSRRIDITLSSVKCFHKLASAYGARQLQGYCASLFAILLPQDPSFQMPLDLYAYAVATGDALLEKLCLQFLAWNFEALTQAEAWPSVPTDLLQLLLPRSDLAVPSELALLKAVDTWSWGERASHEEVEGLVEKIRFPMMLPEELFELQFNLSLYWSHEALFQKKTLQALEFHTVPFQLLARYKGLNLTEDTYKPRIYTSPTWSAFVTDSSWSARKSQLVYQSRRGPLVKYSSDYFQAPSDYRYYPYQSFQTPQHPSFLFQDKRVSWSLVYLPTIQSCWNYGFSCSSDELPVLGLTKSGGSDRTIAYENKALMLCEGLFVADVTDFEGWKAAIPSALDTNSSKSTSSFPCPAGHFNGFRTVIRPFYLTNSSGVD
Sequence of UniProt O60337 (O60337 whole entry, looked up): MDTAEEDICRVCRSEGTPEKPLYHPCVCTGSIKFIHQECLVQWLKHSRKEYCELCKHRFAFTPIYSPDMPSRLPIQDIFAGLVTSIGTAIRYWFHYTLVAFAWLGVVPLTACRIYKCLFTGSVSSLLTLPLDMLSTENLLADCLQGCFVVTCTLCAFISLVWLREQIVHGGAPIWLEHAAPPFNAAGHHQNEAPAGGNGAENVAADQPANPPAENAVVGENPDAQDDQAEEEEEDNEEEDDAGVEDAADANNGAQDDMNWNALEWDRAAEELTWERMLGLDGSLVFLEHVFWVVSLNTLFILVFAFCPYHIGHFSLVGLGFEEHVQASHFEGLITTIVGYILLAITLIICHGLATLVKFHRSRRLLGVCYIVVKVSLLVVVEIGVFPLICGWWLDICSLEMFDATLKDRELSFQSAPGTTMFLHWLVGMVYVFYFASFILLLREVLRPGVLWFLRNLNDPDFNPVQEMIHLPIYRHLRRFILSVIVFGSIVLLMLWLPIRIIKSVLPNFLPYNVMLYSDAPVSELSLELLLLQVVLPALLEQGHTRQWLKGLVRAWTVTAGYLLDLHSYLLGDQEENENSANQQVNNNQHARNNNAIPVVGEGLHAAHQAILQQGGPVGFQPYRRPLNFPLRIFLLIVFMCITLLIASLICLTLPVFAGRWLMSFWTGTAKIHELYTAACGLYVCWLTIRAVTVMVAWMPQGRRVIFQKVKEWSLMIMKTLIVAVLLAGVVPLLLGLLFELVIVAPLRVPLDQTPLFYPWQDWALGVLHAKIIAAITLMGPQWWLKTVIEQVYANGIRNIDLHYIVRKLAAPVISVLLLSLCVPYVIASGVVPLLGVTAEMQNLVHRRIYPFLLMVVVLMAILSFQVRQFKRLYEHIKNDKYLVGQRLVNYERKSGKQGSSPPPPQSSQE
Sequence of UniProt Q9BVG8 (Q9BVG8 whole entry, looked up): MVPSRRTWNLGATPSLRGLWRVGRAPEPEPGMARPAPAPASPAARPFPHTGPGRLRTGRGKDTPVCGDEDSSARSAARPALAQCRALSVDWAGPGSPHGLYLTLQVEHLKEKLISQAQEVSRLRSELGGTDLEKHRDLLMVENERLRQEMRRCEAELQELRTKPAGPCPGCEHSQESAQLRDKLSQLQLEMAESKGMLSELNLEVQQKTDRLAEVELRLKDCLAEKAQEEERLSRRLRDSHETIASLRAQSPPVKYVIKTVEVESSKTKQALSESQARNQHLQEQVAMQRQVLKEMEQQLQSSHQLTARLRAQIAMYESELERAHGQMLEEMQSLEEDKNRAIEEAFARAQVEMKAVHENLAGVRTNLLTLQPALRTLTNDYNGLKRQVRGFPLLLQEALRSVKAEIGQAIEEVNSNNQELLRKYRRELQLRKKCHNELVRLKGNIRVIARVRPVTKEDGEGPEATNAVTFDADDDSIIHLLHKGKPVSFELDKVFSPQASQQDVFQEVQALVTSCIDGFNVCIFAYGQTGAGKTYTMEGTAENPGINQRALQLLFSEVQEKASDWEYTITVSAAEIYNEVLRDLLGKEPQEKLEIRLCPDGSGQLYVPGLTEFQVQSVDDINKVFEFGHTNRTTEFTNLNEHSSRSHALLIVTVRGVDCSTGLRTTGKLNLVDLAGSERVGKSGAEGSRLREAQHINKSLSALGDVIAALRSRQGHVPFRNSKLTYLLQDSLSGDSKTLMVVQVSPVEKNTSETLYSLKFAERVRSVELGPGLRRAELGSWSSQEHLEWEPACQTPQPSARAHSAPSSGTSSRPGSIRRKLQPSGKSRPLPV
Sequence of UniProt P53667 (P53667 whole entry, looked up): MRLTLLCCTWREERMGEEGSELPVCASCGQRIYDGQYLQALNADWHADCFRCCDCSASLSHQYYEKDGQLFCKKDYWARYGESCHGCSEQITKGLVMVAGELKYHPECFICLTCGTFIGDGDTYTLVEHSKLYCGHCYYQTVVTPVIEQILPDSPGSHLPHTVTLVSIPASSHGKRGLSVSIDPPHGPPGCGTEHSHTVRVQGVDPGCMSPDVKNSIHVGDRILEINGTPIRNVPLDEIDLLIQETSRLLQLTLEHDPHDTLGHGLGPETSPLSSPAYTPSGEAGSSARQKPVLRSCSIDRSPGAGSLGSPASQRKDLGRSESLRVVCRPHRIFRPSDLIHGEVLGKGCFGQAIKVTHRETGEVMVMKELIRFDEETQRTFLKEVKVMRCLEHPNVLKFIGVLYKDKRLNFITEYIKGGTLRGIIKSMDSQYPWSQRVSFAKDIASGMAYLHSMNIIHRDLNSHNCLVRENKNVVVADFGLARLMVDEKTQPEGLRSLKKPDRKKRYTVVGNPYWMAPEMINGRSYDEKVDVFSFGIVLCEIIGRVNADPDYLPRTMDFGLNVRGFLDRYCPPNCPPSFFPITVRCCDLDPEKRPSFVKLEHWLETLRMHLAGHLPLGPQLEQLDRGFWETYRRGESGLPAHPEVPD
Sequence of UniProt O95819 (O95819 whole entry, looked up): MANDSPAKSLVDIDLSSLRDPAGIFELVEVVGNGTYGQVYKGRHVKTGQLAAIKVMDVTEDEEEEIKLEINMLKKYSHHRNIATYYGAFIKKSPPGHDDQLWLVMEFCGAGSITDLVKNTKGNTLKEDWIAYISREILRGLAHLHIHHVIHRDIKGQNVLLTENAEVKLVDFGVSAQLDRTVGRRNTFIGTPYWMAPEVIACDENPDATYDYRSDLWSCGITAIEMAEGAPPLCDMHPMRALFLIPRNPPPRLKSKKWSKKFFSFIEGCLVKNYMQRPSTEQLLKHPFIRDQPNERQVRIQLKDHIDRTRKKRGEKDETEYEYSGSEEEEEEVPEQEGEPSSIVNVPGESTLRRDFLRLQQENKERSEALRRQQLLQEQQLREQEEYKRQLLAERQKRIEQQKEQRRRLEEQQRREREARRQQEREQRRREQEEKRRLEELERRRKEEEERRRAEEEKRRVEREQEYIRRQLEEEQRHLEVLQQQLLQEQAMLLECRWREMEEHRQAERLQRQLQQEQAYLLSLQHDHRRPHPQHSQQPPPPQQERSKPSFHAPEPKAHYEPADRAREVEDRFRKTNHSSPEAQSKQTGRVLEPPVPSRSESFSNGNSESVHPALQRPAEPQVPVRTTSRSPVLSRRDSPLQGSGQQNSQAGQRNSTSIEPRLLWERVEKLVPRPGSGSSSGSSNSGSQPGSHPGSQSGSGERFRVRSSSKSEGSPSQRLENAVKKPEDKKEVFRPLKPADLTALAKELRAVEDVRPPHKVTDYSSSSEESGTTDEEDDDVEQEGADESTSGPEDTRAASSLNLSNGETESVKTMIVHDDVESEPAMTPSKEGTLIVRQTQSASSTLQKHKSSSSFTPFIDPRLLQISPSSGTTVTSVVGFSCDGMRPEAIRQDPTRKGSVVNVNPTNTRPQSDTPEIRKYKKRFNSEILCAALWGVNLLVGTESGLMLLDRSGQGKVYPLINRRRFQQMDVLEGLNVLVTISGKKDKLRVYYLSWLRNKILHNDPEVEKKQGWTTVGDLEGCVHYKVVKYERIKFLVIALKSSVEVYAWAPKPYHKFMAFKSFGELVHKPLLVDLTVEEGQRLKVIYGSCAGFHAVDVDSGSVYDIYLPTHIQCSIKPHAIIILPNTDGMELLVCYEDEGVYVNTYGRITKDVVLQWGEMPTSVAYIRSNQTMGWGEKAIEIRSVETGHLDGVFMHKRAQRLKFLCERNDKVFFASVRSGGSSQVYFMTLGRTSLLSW
Sequence of UniProt P01116 (P01116 whole entry, looked up): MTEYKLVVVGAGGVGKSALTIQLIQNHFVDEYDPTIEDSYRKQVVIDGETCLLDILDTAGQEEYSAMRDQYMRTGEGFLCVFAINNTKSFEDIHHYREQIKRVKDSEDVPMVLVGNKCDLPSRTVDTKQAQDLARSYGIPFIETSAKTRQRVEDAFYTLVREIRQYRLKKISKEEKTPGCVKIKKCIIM

Compound in one test: CNc1nc(-c2ccc3c(N)n[nH]c3c2)cc(N2C[C@@H](C(=O)NC3CCCCC3)CC[C@H]2C)n1
The test is described as follows: log2 fold change, soluble protein after heating vs DMSO (PISA); higher = thermal stabilisation; K562 lysate, 10 uM; active = over 0.2 and 3.5 SD of the protein, either way, in both replicates (recomputed). In a few lines: (§1)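 Quantification was by TMTpro 16plex LC-MS/MS with equalised channel sums, applied to the supernatant after 21,000xg for 90 min. Samples were crude K562 extract at 1 mg/mL protein in PBS pH 7.4 with 1 mM MgCl2, treated with 10 μM compound for 30 min, heated for 3 min across 48°C-58°C, pooled and brought to 0.5% NP-40 at 4°C. Values are log-two fold changes in thermal stability relative to solvent controls, from duplicates.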
On to MAP4K4 isoform 3 (UniProt O95819), for which the log2 fold change is -0.08.

In the case of MARCHF6 (UniProt O60337), the log2 fold change was 0.084.

With LSM11 (UniProt P83369), the log2 fold change was 0.009.

Regarding METTL21A (UniProt Q8WXB1), the log2 fold change was 0.

With KIF18B (UniProt Q86Y91), the log2 fold change was -0.067.

For KLHL12 isoform 2 (UniProt Q53G59), the log2 fold change was -0.02.

On to KRAS isoform 2 (UniProt P01116), for which the log2 fold change was 0.046.

For the target MME (UniProt P08473), the log2 fold change was 0.142.

Turning to LIMK1 (UniProt P53667), the log2 fold change is -0.085.

With MEX3A (UniProt A1L020), the log2 fold change was 0.037.

Regarding MEGF8 (UniProt Q7Z7M0), the log2 fold change is -0.051.

Regarding MAPK12 (UniProt P53778), the log2 fold change was 0.054.

MCUB (UniProt Q9NWR8): the log2 fold change was -0.074.

Consider KIFC3 isoform 6 (UniProt Q9BVG8), for which the log2 fold change was 0.308.

As to MMS22L (UniProt Q6ZRQ5), the log2 fold change was -0.03.

With MRC2 (UniProt Q9UBG0), the log2 fold change was 0.05.

For the target MED28 (UniProt Q9H204), the log2 fold change is 0.081.

Regarding MCMBP isoform 2 (UniProt Q9BTE3), the log2 fold change is 0.199.

Regarding LGALS3BP (UniProt Q08380), the log2 fold change is -0.571 (active).

As for KMT2B (UniProt Q9UMN6), the log2 fold change was 0.246.

As to MINDY1 isoform 3 (UniProt Q8N5J2), the log2 fold change is -0.054.

For KRIT1 (UniProt O00522), the log2 fold change is 0.102.

On to KIF21A (UniProt H0YI78), for which the log2 fold change was -0.01.

Consider MAPKAP1 (UniProt Q9BPZ7), for which the log2 fold change was 0.081.

In the case of MAP4 isoform 5 (UniProt P27816), the log2 fold change is 0.138.

Regarding LRRC7 (UniProt Q96NW7), the log2 fold change was 0.058.

MAP4K4 isoform 6 (UniProt O95819): the log2 fold change is -0.016.

Compound in another test: COC(=O)N[C@@H](C)CNc1nccc(-c2cn(C(C)C)nc2-c2cc(Cl)cc(NS(C)(=O)=O)c2F)n1 [encorafenib]
The test is described as above. In a few lines:
as §1
Turning to MAP4K4 isoform 3 (UniProt O95819), the log2 fold change is -0.075.

With MARCHF6 (UniProt O60337), the log2 fold change was 0.08.

Consider KLC1 isoform 10 (UniProt Q07866), for which the log2 fold change is 0.06.

For LSM11 (UniProt P83369), the log2 fold change is 0.082.

For KIF18B (UniProt Q86Y91), the log2 fold change was -0.159.

Consider KRAS isoform 2 (UniProt P01116), for which the log2 fold change was -0.109.

As to MAPK7 (UniProt Q13164), the log2 fold change was -0.03.

On to LIMK1 (UniProt P53667), for which the log2 fold change is 0.489 (active).

Take MEGF8 (UniProt Q7Z7M0): the log2 fold change is -0.01.

In the case of MAPK12 (UniProt P53778), the log2 fold change was -0.001.

KIFC3 isoform 6 (UniProt Q9BVG8): the log2 fold change was -0.053.

With LEPROT (UniProt O15243), the log2 fold change was -0.003.

As for MMS22L (UniProt Q6ZRQ5), the log2 fold change is -0.007.

For the target MRC2 (UniProt Q9UBG0), the log2 fold change is 0.031.

With LY6E (UniProt Q16553), the log2 fold change was 0.03.

Consider MCMBP isoform 2 (UniProt Q9BTE3), for which the log2 fold change is -0.015.

LGALS3BP (UniProt Q08380): the log2 fold change is 0.023.

In the case of LRP1 (UniProt Q07954), the log2 fold change is -0.091.

On to MAP3K6 (UniProt O95382), for which the log2 fold change is 0.167.

For the target KMT2B (UniProt Q9UMN6), the log2 fold change was 0.127.

As for LRRC9 (UniProt Q6ZRR7), the log2 fold change is -0.022.

Regarding MINDY1 isoform 3 (UniProt Q8N5J2), the log2 fold change is 0.03.

Consider KRIT1 (UniProt O00522), for which the log2 fold change is 0.118.

For MAPKAP1 (UniProt Q9BPZ7), the log2 fold change was -0.051.

As to MAP4 isoform 5 (UniProt P27816), the log2 fold change is -0.051.

Regarding LRRC7 (UniProt Q96NW7), the log2 fold change was -0.103.

As for MAP4K4 isoform 6 (UniProt O95819), the log2 fold change was 0.207.

Compound in another test: COC(=O)[C@H](CCSC)NC(=O)C1=C(C=C(C=C1)NC[C@H](CS)N)C2=CC=CC=C2
The description is as above. In a few lines: as §1
In the case of MAP4K4 isoform 3 (UniProt O95819), the log2 fold change was -0.014.

Regarding MARCHF6 (UniProt O60337), the log2 fold change was -0.05.

As to KLC1 isoform 10 (UniProt Q07866), the log2 fold change was -0.109.

On to LSM11 (UniProt P83369), for which the log2 fold change was 0.041.

As for KIF18B (UniProt Q86Y91), the log2 fold change was -0.04.

As to KRAS isoform 2 (UniProt P01116), the log2 fold change was -0.062.

As to MAPK7 (UniProt Q13164), the log2 fold change was -0.114.

Take LIMK1 (UniProt P53667): the log2 fold change is -0.086.

MEGF8 (UniProt Q7Z7M0): the log2 fold change is 0.131.

In the case of MAPK12 (UniProt P53778), the log2 fold change is 0.035.

As to KIFC3 isoform 6 (UniProt Q9BVG8), the log2 fold change is 0.04.

As for LEPROT (UniProt O15243), the log2 fold change is 0.01.

Turning to MMS22L (UniProt Q6ZRQ5), the log2 fold change was 0.017.

On to MRC2 (UniProt Q9UBG0), for which the log2 fold change is -0.301.

Turning to LY6E (UniProt Q16553), the log2 fold change was -0.005.

Consider MCMBP isoform 2 (UniProt Q9BTE3), for which the log2 fold change is 0.124.

Regarding LGALS3BP (UniProt Q08380), the log2 fold change is 0.082.

With LRP1 (UniProt Q07954), the log2 fold change is 0.043.

MAP3K6 (UniProt O95382): the log2 fold change is -0.031.

Consider KMT2B (UniProt Q9UMN6), for which the log2 fold change is -0.008.

Take LRRC9 (UniProt Q6ZRR7): the log2 fold change is 0.003.

Take MINDY1 isoform 3 (UniProt Q8N5J2): the log2 fold change is -0.053.

With KRIT1 (UniProt O00522), the log2 fold change is 0.123.

In the case of MAPKAP1 (UniProt Q9BPZ7), the log2 fold change is 0.036.

MAP4 isoform 5 (UniProt P27816): the log2 fold change was -0.025.

As for LRRC7 (UniProt Q96NW7), the log2 fold change is 0.026.

Take MAP4K4 isoform 6 (UniProt O95819): the log2 fold change is -0.034.
